Hit rate of the full screen: of about 1,300 compounds, about 240 (18%) were called active. Another 8% or so got no clear call; they are omitted. No rule for the calls is given here. Not all results are given here. Measured potencies and affinities stand elsewhere.

The assay in a line: toxicity to human hepatoma HepG2 cells – cell-based, cherry-picked samples, cytotoxicity control, dose response (AID 1159577). Conditions: HepG2 cytotoxicity counterscreen, plate reader; series mostly up to 19.5 µM. A general note: A counterscreen serves to expose hits that act by an unwanted route or on another target.
For the molecule `CCCNC(=O)c1cc2c(c(-c3cccc(-c4cc5ccccc5o4)c3)n1)[C@@H](CCO)N(C(=O)NC(C)C)C2`, the result was inactive. As for `O=C(C1CCC1)N1C[C@@H]2N[C@H](C1)C2c1ccc(-c2ccccc2F)cc1` (stereo not given in full), the entry is “inactive”; as for `N#Cc1ccc(-c2ccc(C3[C@@H]4CN(C(=O)C5CCC5)C[C@H]3N4)cc2)cc1` (stereo not given in full), “inactive”; as for `C/C=C/c1ccc([C@H]2[C@H](CO)N(S(=O)(=O)Cc3ccccc3)C23CN(C(=O)C2CCCC2)C3)cc1`, “inactive”.

For `CCCNC(=O)N1CCC2(CC1)CN(Cc1cccc(F)c1)[C@@H](CO)c1[nH]c3cc(OC)ccc3c12`, the molecule was classed as inactive. In the case of `C[C@@H]1CN([C@@H](C)CO)C(=O)c2cccc(NC(=O)C3CC3)c2O[C@H]1CN(C)Cc1ccc(-c2ccccc2)cc1`, the call was inactive. As for `C[C@H](CO)N1C[C@H](C)[C@H](CN(C)S(=O)(=O)c2ccccc2)Oc2ccc(NC(=O)Cc3cn(C)c4ccccc34)cc2C1=O`, the entry is “inactive”. In the case of `C[C@H]1CN([C@@H](C)CO)S(=O)(=O)c2ccc(C#Cc3ccccc3F)cc2O[C@@H]1CN(C)C(=O)c1ccc2c(c1)OCO2`, the result was inactive.

For the molecule `CO[C@H]1CN(C)C(=O)c2cc(NC(C)=O)ccc2OC[C@H](C)N(Cc2ccncc2)C[C@H]1C`, the outcome was inactive. Take `C[C@@H]1CN([C@@H](C)CO)C(=O)Cc2cc(NC(=O)NC3CCCCC3)ccc2O[C@H]1CN(C)C(=O)Nc1cccc2ccccc12`: the molecule was called inactive. As for `COc1ccccc1-c1ccc2c(c1)[C@H]1[C@H](CCN1C(=O)C1CCCC1)[C@@H](CO)N2`, the outcome was inactive. In the case of `CCCC#Cc1ccc2c(c1)[C@H]1[C@H](CCN1Cc1ccccc1F)[C@@H](CO)N2`, the molecule was classed as inactive.

`COc1ccc(C#Cc2ccc3c(c2)[C@H]2[C@H](CCN2Cc2ccncc2)[C@@H](CO)N3)cc1`: the result was inactive. On to `COc1ccc(C#Cc2ccc3c(c2)[C@H]2[C@H](CCN2Cc2ccncc2)[C@H](CO)N3)cc1`, for which the outcome was inactive. On to `COc1ccccc1-c1ccc2c(c1)[C@@H]1[C@@H](CCN1C(=O)C1CCCCC1)[C@@H](CO)N2`, for which the outcome was inactive. As for `COc1ccc(C#Cc2ccc3c(c2)[C@H]2[C@H](CCN2Cc2nccs2)[C@H](CO)N3)cc1`, the call was inactive. For `OC[C@H]1CC[C@@H]2O[C@H](CCc3ccc(C#CCc4ccccc4)cc3)[C@H](n3cc(-c4ccccc4)nn3)C[C@@H]2O1`, the outcome was inactive. The entry for `O=C(Cc1cccnc1)N1CC[C@H]2[C@H](CO)Nc3ccc(C#Cc4cccc(F)c4)cc3[C@H]21` is “inactive”; for `COCC(=O)N1[C@H](CO)[C@@H](c2ccccc2)C12CN(Cc1cc(F)ccc1F)C2` it is “inactive”; for `COc1ccccc1-c1ccccc1[C@@H]1[C@@H](C#N)N(C(=O)C2CC2)[C@@H]1CO` it is “inactive”. For `COc1ccc2c3c(n(C)c2c1)[C@@H](CO)N(CC1CCCCC1)CC31CCN(C(=O)CN(C)C)CC1`, the result was inactive.

`COc1ccc(C#Cc2ccc3c(c2)[C@H]2[C@H](CCN2C(=O)C2CCCC2)[C@@H](CO)N3)cc1`: the molecule was called inactive.

For `CCCNC(=O)N1[C@@H](C#N)[C@H](c2ccccc2-c2ccccc2F)[C@@H]1CO`, the call was inactive. In the case of `COc1ccc(NC(=O)N(C)C[C@@H]2Oc3cc(-c4ccc(C)cc4)ccc3S(=O)(=O)N([C@@H](C)CO)C[C@H]2C)cc1`, the molecule was called inactive. In the case of `COc1ccc2c3c(n(C)c2c1)[C@@H](CO)N(C(=O)Nc1ccc(F)cc1)CC31CN(C(=O)c2ccc3c(c2)OCO3)C1`, the outcome was inactive.

In the case of `COc1ccc2c3c([nH]c2c1)[C@@H](CO)N(Cc1cc(F)ccc1F)CC31CN(C(=O)CN(C)C)C1`, the result was inactive. Take `CC(C)(C)[S@@](=O)N1Cc2cc(C(=O)NCCc3ccncc3)nc(-c3cccc(-c4ccccc4)c3)c2[C@H]1CCO`: the result was inactive.

For `COc1ccc2c3c(n(C)c2c1)[C@@H](CO)N(C(=O)C1CCCC1)CC31CN(C(=O)Nc2cccc(F)c2)C1`, the molecule was called inactive.

Consider `CCCC#Cc1ccc([C@H]2[C@@H](CO)N(C(=O)C3CCCCC3)[C@H]2C#N)cc1`, for which the outcome was inactive.

As for `N#C[C@H]1[C@H](c2ccc(C#CC3CCCCC3)cc2)[C@@H](CO)N1S(=O)(=O)c1ccccc1`, the molecule was called inactive. Take `COc1cccc(C#Cc2ccc([C@@H]3[C@@H](C#N)N(C(=O)c4ccccn4)[C@H]3CO)cc2)c1`: the result was inactive. As for `N#C[C@H]1[C@@H](c2ccc(C#CC3CC3)cc2)[C@H](CO)N1S(=O)(=O)c1ccccc1`, the molecule was called inactive. Take `N#C[C@H]1[C@@H](c2ccc(C#CC3CCCC3)cc2)[C@@H](CO)N1S(=O)(=O)Cc1ccccc1`: the outcome was inactive. In the case of `CCS(=O)(=O)N1[C@H](CO)[C@H](c2ccc(C#Cc3ccccc3F)cc2)[C@@H]1C#N`, the molecule was called inactive.

As to `COc1ccc(C#Cc2ccc3c(c2)[C@H]2[C@H](CCN2Cc2nccs2)[C@@H](CO)N3)cc1`, the result was inactive. With `CCCN1C[C@@H](C)[C@H](OC)CN(C)C(=O)c2ccc(NC(=O)c3ccc4c(c3)OCO4)cc2OC[C@H]1C`, the outcome was inactive. On to `CC(C)(O)C#Cc1cccc(-c2nc(C(=O)N[C@@H]3CCN(Cc4ccccc4)C3)cc3c2[C@H](CCO)N(S(=O)C(C)(C)C)C3)c1` (stereo not given in full), for which the outcome was inactive.

Take `CCCC#Cc1cnc2c(c1)C(=O)N([C@@H](C)CO)C[C@H](C)[C@H](CN(C)C(=O)Nc1cccc(F)c1)O2`: the result was inactive. As to `C[C@H](CO)N1C[C@H](C)[C@H](CN(C)S(=O)(=O)c2ccccc2)Oc2cc(C#Cc3ccncc3)ccc2S1(=O)=O`, the molecule was classed as inactive. Consider `C[C@@H]1CN([C@@H](C)CO)C(=O)c2cccc(NC(=O)c3cnccn3)c2O[C@@H]1CN(C)Cc1ccc(C(F)(F)F)cc1`, for which the molecule was called inactive. `CC(C)(C)S(=O)N1Cc2cc(C(=O)NCc3ccc4c(c3)OCO4)nc(-c3cccc(C#CCC4CCCC4)c3)c2[C@@H]1CCO` (stereo not given in full): the result was inactive. Regarding `COc1ccc(-c2ccc([C@@H]3[C@@H](CO)N4C(=O)CN(C(=O)C5CCCC5)C[C@@H]34)cc2)cc1`, the call was inactive. As for `C[C@@H]1CN([C@@H](C)CO)C(=O)c2cccc(NC(=O)Nc3ccc4c(c3)OCO4)c2O[C@@H]1CN(C)C(=O)Nc1ccc2c(c1)OCO2`, the outcome was inactive. In the case of `O=C(c1cccnc1)N1CC2(C1)[C@@H](c1ccccc1)[C@@H](CO)N2C(=O)CC1CC1`, the molecule was classed as inactive. As for `COc1ccc(S(=O)(=O)N2CCC3(CC2)CN(Cc2ccncc2)[C@H](CO)c2[nH]c4cc(OC)ccc4c23)cc1`, the entry is “inactive”. As for `COc1cccc(-c2ccc3c(c2)[C@H]2[C@H](CCN2C(=O)C2CCCCC2)[C@@H](CO)N3)c1`, the result was inactive. As to `C[C@@H]1CN([C@@H](C)CO)C(=O)c2cccc(NC(=O)c3nc4ccccc4s3)c2O[C@H]1CN(C)C(=O)NC1CCCCC1`, the outcome was inactive. Turning to `N#C[C@@H]1[C@H](c2ccc(-c3cccc(F)c3)cc2)[C@H](CO)N1C(=O)NC1CCCC1`, the result was inactive. As to `OC[C@H]1[C@@H](c2ccc(-c3cccnc3)cc2)[C@@H]2CN(CC3CC3)CCCCN12`, the result was inactive. As to `N#C[C@@H]1[C@H](c2ccc(-c3cccc(F)c3)cc2)[C@@H](CO)N1C(=O)NC1CCCC1`, the outcome was inactive. As to `OC[C@H]1[C@@H](c2ccc(-c3cccnc3)cc2)[C@H]2CN(CC3CC3)CCCCN21`, the result was inactive. Consider `OC[C@@H]1Nc2ccc(C3=CCCCC3)cc2[C@@H]2[C@H]1CCN2Cc1nccs1`, for which the call was inactive. Consider `C[C@@H]1CN([C@@H](C)CO)C(=O)c2c(c3ccccc3n2C)-c2ccccc2CO[C@H]1CN(C)Cc1ccc(Cl)c(Cl)c1`, for which the molecule was classed as inactive. As for `C[C@@H]1CN([C@@H](C)CO)C(=O)c2c(c3ccccc3n2C)-c2ccccc2CO[C@@H]1CN(C)Cc1ccc(Oc2ccccc2)cc1`, the entry is “inactive”; as for `C[C@H]1CN([C@@H](C)CO)C(=O)c2c(c3ccccc3n2C)-c2ccccc2CO[C@@H]1CN(C)Cc1ccc(Oc2ccccc2)cc1`, “inactive”. With `C[C@@H]1CN([C@@H](C)CO)C(=O)c2c(c3ccccc3n2C)-c2ccccc2CO[C@@H]1CN(C)C(=O)c1cc(Cl)cc(Cl)c1`, the call was inactive. As for `C[C@@H]1CN([C@H](C)CO)S(=O)(=O)c2ccc(-c3cccc(C(=O)N(C)C)c3)cc2O[C@H]1CN(C)Cc1ccc2c(c1)OCO2`, the entry is “inactive”; as for `COCC#Cc1ccc(CC[C@H]2O[C@H]3CC[C@H](CO)O[C@H]3C[C@@H]2n2cc(C3CC3)nn2)cc1`, “inactive”; as for `COc1cccc(NC(=O)N2CC(=O)N3[C@H](CO)[C@@H](c4ccc(C#CCC5CCCC5)cc4)[C@H]3C2)c1`, “inactive”. As for `COc1ccc2c3c(n(C)c2c1)[C@H](CO)N(C(=O)Nc1ccc(F)cc1)CC31CCN(Cc2cccnc2)CC1`, the call was inactive.

`COc1cccc(C#Cc2ccc([C@H]3[C@@H](CO)N4C(=O)CN(C(=O)Cc5ccccc5)C[C@H]34)cc2)c1`: the molecule was called inactive. The entry for `Cc1ccc(-c2ccc([C@H]3[C@@H](CO)N4C(=O)CN(C(=O)Nc5cccc(F)c5)C[C@H]34)cc2)cc1` is “inactive”. As to `C[C@H]1CN([C@@H](C)CO)C(=O)c2c(c3ccccc3n2C)-c2ccccc2CO[C@H]1CN(C)C(=O)c1cc(Cl)cc(Cl)c1`, the result was inactive. In the case of `CCS(=O)(=O)N1CCC2(CC1)CN(Cc1cc(F)ccc1F)[C@H](CO)c1c2c2ccc(OC)cc2n1C`, the molecule was classed as inactive.

Turning to `CCCNC(=O)Nc1ccc2c(c1)OC[C@@H](C)N(CC1CCCC1)C[C@@H](C)[C@H](OC)CN(C)C2=O`, the outcome was inactive.

As for `COc1ccc2c3c([nH]c2c1)[C@H](CO)N(Cc1ccccc1OC)CC31CCN(S(=O)(=O)c2ccccc2)CC1`, the call was inactive.

Turning to `COc1ccc2c3c([nH]c2c1)[C@H](CO)N(C(=O)C1CCOCC1)CC31CCN(Cc2nccs2)CC1`, the result was inactive. As to `O=C(C[C@H]1C[C@@H]2c3cc(NS(=O)(=O)c4ccc(F)cc4)ccc3O[C@@H]2[C@@H](CO)O1)N1CCc2ccccc2C1`, the result was inactive. Turning to `O=C(c1ccccc1F)N1CC(=O)N2[C@H](C1)[C@@H](c1ccc(-c3cccnc3)cc1)[C@@H]2CO`, the call was inactive. For `N#C[C@@H]1[C@@H](c2ccccc2C2=CCCC2)[C@H](CO)N1C(=O)C1CC1`, the call was inactive.

(Values after PubChem BioAssay AID1159577 (Broad Institute, 2015).)
